In the library only some 3.1% were active in any assay of this set; here they are far more common.
mTORC1 inh: reduces mTORC1 signaling in Tsc2 and p53 null MEF cells; Tsc2-/- p53-/- MEF, phospho-rpS6 immunofluorescence/PI, 24 h; Potency, µM (top dose mostly 38.3 µM), most hits filed as inhibitors; 44,000 compounds, 0.78% hits; AID 493208; further: nearly all actives have a fitted effect of over 50% in size
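Read-out: phospho-S6 Alexa-488 intensity over PI intensity per well, scored as % active cells using thresholds from rapamycin (7.5 nM) and DMSO controls. Tsc2-/-, p53-/- MEFs exposed to compound for 24 h; PI cell count recorded as viability.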
SKOV3 invasion: blocks SKOV3ip1 adhesion and invasion in omental model; SKOV3ip1-GFP adhesion/invasion on 3D omental model, fluorescence; 46,000 compounds, 0.1% hits; Potency, µM (series often up to 45.8 µM), hits mostly inhibitors; further: nearly all actives have a fitted effect of over 65% in size
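Adhesion/invasion was scored as fixed GFP-labeled SKOV3ip1 cell counts (488/509 nm), normalized to DMSO and tomatine controls. Cancer cells in serum-free medium, with four compound doses (0.36-46 umol/L), sat 2 hr at RT then 16 hr at 37 C on a 48 hr fibroblast/mesothelial/ECM culture.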
p53null 39C kill: kills p53 null cells at the nonpermissive temperature; 55,000 compounds, 0.97% hits; Potency, µM (titrated, usually from 46.1 µM), usual class: cytotoxic; H1299 p53-null (neo) cells, 39C, ATPlite viability, 24 h; AID 904; further: nearly all actives have a fitted effect of over 50% in size
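Temperature-shift cytotoxicity format: compound titrations on p53-null or A138V-expressing H1299 cells held 24 hr at 39C, cell ATP then measured, AC50 from Hill model.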
S16 viability: S16 Schwann cell cytotoxicity; S16 Pmp22-F2sN Schwann cells viability, CellTiter-Glo, 24 h; Potency, µM (titrated, usually from 57.5 µM), actives largely listed as cytotoxic; 43,000 compounds, 0.48% hits; AID 1508642; further: nearly all actives have a fitted effect of over 65% in size
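Luminescence from CellTiter-Glo, read by CCD camera after a 15 min room-temperature incubation, served as the viability signal. Reporter Schwann cells (S16 Pmp22-F2sN) had been treated with pin-transferred compounds for 24 h at 37C.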
p53null 32C tox: p53 null cell cytotoxicity, permissive temperature. 55,000 compounds, 0.62% hits. Potency, µM (highest dose often 46.1 µM), hits mostly cytotoxic. H1299-neo p53 null cells, ATP luminescence, 24 h, 32C; further: nearly all actives have a fitted effect of over 55% in size
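We seeded p53-null H1299-neo cells, incubated them overnight at 37C, and added compounds across a range up to 46 uM. After 24 hours at 32C, ATP reagent was applied for 20 min at room temperature and luminescence recorded.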
PMP22 txn prim: modulators of PMP22 gene transcription in S16 Schwann cells; S16 Pmp22-F2sN Schwann cells (luciferase reporters placed in the Pmp22 gene), FLuc/NLuc coincidence luminescence, 24 h; Potency, µM (top dose mostly 57.5 µM), hits mostly inhibitors; 43,000 compounds, 2% hits; active means clear falling dose curves in both reporters; inconclusive means both reporters move, but less clearly or upward; inactive means either reporter flat; the % is the NLuc reporter signal
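Transcriptional readout in edited S16(c9) cells: two luciferases reported from the Pmp22 locus, measured in turn after 24 h compound incubation.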
Hits are given with their value; 0 = inactive; ? = inconclusive; - = no result shown; [ ] = dose if it differs, or a comment. Unless noted, the call rests on the fitted dose curve; in most records, active means well fitted curve in the direction sought with a large enough effect; inconclusive means small, poorly fitted or top-dose-only effect, or another doubt; inactive means no such curve, though single readings can be large; an effect the other way counts as inactive or inconclusive.

SMILES | mTORC1 inh | SKOV3 invasion | p53null 39C kill | S16 viability | p53null 32C tox | PMP22 txn prim
COc1ccc2c(c1)CCc1c(C(=O)Nc3cnn(Cc4ccc(Cl)cc4Cl)c3)noc1-2 | 0 | 0 | 0 | 0 | 0 | 0
Cc1cccc(CCNC(=O)c2ccc3c(c2)nc2n3CCOC2)c1 | 0 | 0 | ? | 0 | ? | 0
CCCN(C(=O)c1cc2c(s1)-c1c(C)cccc1OC2)c1ccc(OCC)cc1 | 0 | 0 | 0 | 0 | ? | 0
Cc1ccc2nc(N(Cc3cccnc3)C(=O)CCS(=O)(=O)c3ccccc3)sc2c1 | 0 | 0 | 0 | 18µM | 0 | ?
Cc1ccc(S(=O)(=O)Nc2nc3ccccc3nc2Nc2ccc3nsnc3c2)cc1 | - | 0 | - | - | - | -
Cc1c(NC(=O)OC[C@@H]2COCCN2)cn2ncnc(Nc3ccc4c(cnn4Cc4cccc(F)c4)c3)c12 | - | 0 | - | - | - | -
COc1ccc(NC(=O)c2c(C)oc3ccc(O)c(CN4CCCC(C)C4)c23)cc1 (stereo not given) | ? | 0 | 0 | - | 0 | -
CN(C)c1ccc(C2Nc3ccc4ccccc4c3C3=C2C(=O)CC(C)(C)C3)cc1Br (stereo not given) | - | 0 | - | - | - | -
CC1(C)CC(=O)c2c(C(F)(F)F)nn(-c3ccc(C(N)=O)c(NC4CCC(OC(=O)CN)CC4)c3)c2C1 (stereo not given) | - | 0 | - | - | - | -
CN(C1CCc2c(c3ccccc3n2CC(=O)O)C1)S(=O)(=O)c1ccc(F)cc1 (stereo not given) | - | 0 | - | - | - | -
CCc1ccc(C(=O)CC2(O)C(=O)N(CCc3ccccc3)c3ccc(Cl)cc32)cc1 (stereo not given) | ? | ? | ? | 20µM | 0 | ?
CCN1CCN(c2cc(C)c3cc(NC(=O)c4ccc(OC)c(OC)c4)ccc3n2)CC1 | ? | 0 | 0 | 20µM | 0 | ?
CCOc1cccc(-c2nc3ccccc3c(=O)o2)c1 | 0 | 0 | ? | 0 | 12.6µM | 0
CC(C)CCNC(=O)c1ccc(Cn2c(=O)c3cccn3c3cccnc32)cc1 | 0 | 0 | 0 | 0 | 0 | ?
CCc1ccc(CNC(=O)C2CCCN(c3nnc(C)c4c(C)n(-c5ccc(OC)cc5)nc34)C2)cc1 (stereo not given) | 0 | ? | ? | ? | 25.1µM | ?
O=c1[nH]nc(OCCCc2ccc(Cl)cc2)c(NCc2cccnc2)c1Br | - | 0 | - | - | - | -
CCOc1ccccc1NC(=O)Nc1ccc2nc(N3CCN(C)CC3)cc(C)c2c1 | ? | ? | 18µM | ? | ? | ?
COc1ccc(OC)c(C2c3c(-c4ccc(Br)cc4)n[nH]c3C(=O)N2c2ccc(Cl)cc2)c1 (stereo not given) | 0 | ? | 0 | ? | 0 | ?
COc1ccc(CNS(=O)(=O)c2ccc(-c3cc(C(F)(F)F)on3)s2)cc1OC | 0 | 0 | 0 | ? | 0 | 20µM
COc1ccc(/C=C/C(=O)Nc2ccc3nc(N4CCC(C)CC4)cc(C)c3c2)cc1OC | ? | ? | 0 | ? | 0 | ?
Cc1cc(CS(=O)(=O)c2ccccc2)cc(OCc2ccc(CN3CCC[C@H]3CO)cc2)c1 | - | 0 | - | - | - | -
Cc1ccc(-c2noc(CSc3nnc(C)n3-c3ccc(F)cc3)n2)cc1 | 0 | 0 | 0 | 0 | 0 | 0
Cc1ccc(CN(Cc2ccco2)C(=O)COc2ccc(C)c(C)c2)cc1 | 0 | 0 | 0 | 0 | 0 | 0
COc1ccc(-n2c(SCc3nc(-c4ccc(Cl)cc4)no3)nnc2-c2ccncc2)cc1 | 0 | 0 | 0 | ? | 0 | ?
COc1ccc(-c2cc(C(=O)Oc3ccc(C)c(C)c3)c3ccccc3n2)cc1 | 0 | 0 | 0 | 0 | 0 | 0
SMILES | mTORC1 inh | SKOV3 invasion | p53null 39C kill | S16 viability | p53null 32C tox | PMP22 txn prim
CC(=O)c1ccc(NC(=O)c2nc(-c3ccccc3)n(-c3ccccc3)n2)cc1 | 0 | 0 | ? | 0 | 0 | ?
Cc1cccc(N2CCN(C(=O)c3cccc(-n4c(C)nc5cccnc54)c3)CC2C)c1 (stereo not given) | 0 | 0 | 0 | 0 | 0 | ?
CCCCOc1cccc(NC(=O)c2cccc(C(=O)Nc3cccc(OCCCC)c3)c2)c1 | 7.4µM | 0 | 0 | 0 | 0 | 0
CCCNS(=O)(=O)Nc1ncnc(OCCOc2ncc(Br)cn2)c1-c1ccc(Br)cc1 | - | 0 | - | - | - | -
Nc1nc(F)nc2c1ncn2[C@@H]1O[C@H](COP(=O)(O)O)[C@@H](O)[C@H]1O | - | 0 | - | - | - | -
CC(C)(C)C(=O)Nc1ccc(-c2nc3ccc(NC(=O)C(C)(C)C)cc3[nH]2)cc1 | ? | ? | 4µM | ? | 13µM | 0
Cc1cc(OCC(=O)Nc2cc(-c3nc4ccccc4[nH]3)ccc2C)ccc1Cl | 15µM | 0 | ? | 0 | ? | 0
Cc1cccc(Nc2nnc(-c3ccc(C)c(S(=O)(=O)N4CCN(C)CC4)c3)c3ccccc23)c1 | ? | 0 | 10µM | 0 | 0 | ?
CC(C)CSc1oc(-c2ccco2)nc1S(=O)(=O)c1ccc(Br)cc1 | 0 | 0 | 0 | 0 | 0 | ?
Cc1ccc(C)c(N2CCN(C(=O)c3cccc(-n4c(C)nc5cccnc54)c3)CC2)c1 | 0 | 0 | 0 | ? | 0 | ?
c1ccc(N2CCN(c3ncnc4[nH]ncc34)CC2)cc1 | 15µM | 0 | 0 | 0 | 0 | 0
CCN1CCN(c2cc(C)c3cc(NC(=O)/C=C/c4ccc(OCCC(C)C)cc4)ccc3n2)CC1 | 4.1µM | 0 | ? | ? | 0 | ?
CC(=O)Nc1ccc([C@H](C)C(=O)Nc2ncc(C(C)C)s2)cc1 | - | 0 | - | - | - | -
CC(C)(C)OC(=O)CN(Cc1ccc(Cl)cc1)Cc1ccc([N+](=O)[O-])s1 | - | 0 | - | - | - | -
COc1ccc2[nH]cc(CCN=C(NC(=O)c3ccccc3OC)Nc3nc(C)cc(C)n3)c2c1 | 0 | 0 | 0 | ? | 0 | 13.9µM
Cc1c(C(=O)Nc2ccc(C(=O)O)cc2)nnn1-c1ccccc1 | 0 | 0 | ? | 0 | 12.6µM | 0
CCCOc1cccc(C(=O)Nc2cccc(NC(=O)c3ccc(Cl)cc3Cl)c2)c1 | 0 | 0 | 0 | ? | 0 | 0
O=C(CCC1CCCC1)Nc1ccc(OCC(=O)N2CCOCC2)cc1 | - | - | ? | - | 14µM | -
COc1cc(-c2noc(-c3ccc(NCc4cccnc4)c([N+](=O)[O-])c3)n2)cc(OC)c1OC | 0 | 0 | 0 | 0 | 0 | 7.1µM
CCSc1ccccc1C(=O)Nc1ccc(-c2nc3ccccc3s2)c(O)c1 | 2.9µM | 0 | 0 | ? | 0 | 0
O=C(CCS(=O)(=O)c1nc(-c2cccs2)cc(C(F)(F)F)n1)Nc1cccc(O)c1 | 13µM | ? | 0 | ? | 0 | ?
C=CCn1c(=O)c2cnc(Nc3ccc(N4CCN(C)CC4)cc3)nc2n1-c1cccc(C(C)(C)O)n1 | - | 0 | - | - | - | -
Oc1c(C(Nc2ccccn2)c2ccccc2F)ccc2cccnc12 (stereo not given) | ? | 0 | 4µM | 2µM | ? | ?
COc1ccccc1C(=O)Oc1c(Sc2ccccc2)c(C)nn1C(C)(C)C | 0 | 0 | 12.6µM | 0 | ? | 0
Clc1ccc(N2CCN(c3ncnc4c3nc3n4CCCC3)CC2)cc1 | 0 | 0 | 0 | ? | 0 | 14µM
COc1ccc2nc(-c3cccc(N)c3)[nH]c2c1 | - | - | 8.91µM | - | 10µM | -
Nc1nc(Cl)nc2c1ncn2[C@@H]1O[C@H](CO)[C@@H](O)[C@H]1F | - | 0 | - | - | - | -

Screening results: PubChem BioAssay, National Center for Advancing Translational Sciences (NCATS)
